Measured values from PubChem BioAssay (NCI).
The panel holds about 83,000 compounds, 20% with a hit somewhere; the sample as a whole holds those more often.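 Single-dose data. Exposure time 48 hours. Values below 10 considered active.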 Calls of active or inactive are those of the source.

Columns and labels:
Assay in all cases: NCI-60 one-dose screen, 48 h (100 = growth as untreated, 0 = no growth, -100 = all killed)
SR leukemia = details: 10 µM unless noted
RPMI-8226 leukemia = details: 10 µM unless noted
OVCAR-8 ovarian = details: 10 µM unless noted
OVCAR-5 ovarian = details: 10 µM unless noted
OVCAR-4 ovarian = details: 10 µM unless noted
SK-OV-3 ovarian = details: 10 µM unless noted
IGROV1 ovarian = details: 10 µM unless noted
OVCAR-3 ovarian = details: 10 µM unless noted
HS 578T breast = details: 10 µM
NCI/ADR-RES ovarian = details: 10 µM unless noted

Measured: growth

COC(=O)[C@]12CC[C@@H](C)[C@H](C)[C@@H]1C1=CC[C@@H]3[C@@]4(C)C(C=O)=C[C@@](C)(COS(C)(=O)=O)C4=CC[C@@]3(C)[C@]1(C)CC2
inactive: SK-OV-3 ovarian 17.1%
active: SR leukemia -15.6% | RPMI-8226 leukemia -4.75% | OVCAR-8 ovarian -12% | OVCAR-5 ovarian -35.9% | OVCAR-4 ovarian -61.1% | IGROV1 ovarian -24.1% | OVCAR-3 ovarian -85.7% | HS 578T breast -24.1% | NCI/ADR-RES ovarian -25.4%

C=CC(=O)N(C)[C@H]1C[C@H]2OC(C)(C1OC)n1c3ccccc3c3c4c(c5c6ccccc6n2c5c31)C(=O)NC4 (stereo not given in full)
active: SR leukemia -25.3% | RPMI-8226 leukemia -11.3% | OVCAR-8 ovarian 3.41% | SK-OV-3 ovarian -21.3% | OVCAR-3 ovarian -11.1% | HS 578T breast -14.9% | NCI/ADR-RES ovarian -1.79%
inactive: OVCAR-5 ovarian 28.9% | OVCAR-4 ovarian 42.2% | IGROV1 ovarian 13.7%

CCc1nc2cc(/C=C/C(=O)NO)c(F)cc2c(=O)n1CCc1ccccc1
active: SR leukemia 8.11% | OVCAR-8 ovarian 6.53% | SK-OV-3 ovarian -4.18% | OVCAR-3 ovarian 5.14% | NCI/ADR-RES ovarian -11.3%
inactive: RPMI-8226 leukemia 12% | OVCAR-5 ovarian 25.4% | OVCAR-4 ovarian 11% | IGROV1 ovarian 26.1% | HS 578T breast 54%

COc1ccc(-c2cc3c(oc2=O)-c2ccccc2OC3OC(C)=O)cc1 (stereo not given)
inactive: SR leukemia 80.7% | RPMI-8226 leukemia 83.1% | OVCAR-8 ovarian 107% | OVCAR-5 ovarian 111% | OVCAR-4 ovarian 90.7% | SK-OV-3 ovarian 93.4% | IGROV1 ovarian 103% | OVCAR-3 ovarian 109% | HS 578T breast 89% | NCI/ADR-RES ovarian 93.8%

O=C(CNc1nc2ccccc2s1)Nc1ccc(-c2nc3ccccc3s2)cc1
inactive: SR leukemia 91.3% | RPMI-8226 leukemia 107% | OVCAR-8 ovarian 102% | OVCAR-5 ovarian 98.4% | OVCAR-4 ovarian 102% | SK-OV-3 ovarian 107% | IGROV1 ovarian 66.6% | OVCAR-3 ovarian 98% | HS 578T breast 100% | NCI/ADR-RES ovarian 102%

CCCCCCC1(/C=N/NC(N)=O)NC(=O)NC1=O (stereo not given)
inactive: SR leukemia 102% | RPMI-8226 leukemia 111% | OVCAR-8 ovarian 105% | OVCAR-5 ovarian 89% | OVCAR-4 ovarian 98% | SK-OV-3 ovarian 83.2% | IGROV1 ovarian 105% | OVCAR-3 ovarian 111% | HS 578T breast 114% | NCI/ADR-RES ovarian 100%

Cc1sc2c(c1C)c(=O)nc1c(-c3nc(-c4ccccc4)cs3)n[nH]n12
inactive: SR leukemia 90.5% | RPMI-8226 leukemia 93.8% | OVCAR-8 ovarian 99.8% | OVCAR-5 ovarian 109% | OVCAR-4 ovarian 106% | SK-OV-3 ovarian 89.6% | IGROV1 ovarian 96.9% | OVCAR-3 ovarian 96.4% | HS 578T breast 93.4% | NCI/ADR-RES ovarian 96.1%

O=C(NO)c1ccc(Cn2c(=O)n(-c3ccccc3F)c(=O)c3ccccc32)cc1
active: SR leukemia 1.63% | OVCAR-8 ovarian -39.3% | SK-OV-3 ovarian 9.04% | IGROV1 ovarian -21.7% | OVCAR-3 ovarian -17.8%
inactive: RPMI-8226 leukemia 13.3% | OVCAR-5 ovarian 27.8% | OVCAR-4 ovarian 18.2% | HS 578T breast 46.6% | NCI/ADR-RES ovarian 41.6%

CCN1CCN(c2nc(C)cc(N(CCCNc3ccnc4cc(Cl)ccc34)Cc3ccc4c(c3)OCO4)n2)CC1
inactive: OVCAR-5 ovarian 51.6% | SK-OV-3 ovarian 33.3% | NCI/ADR-RES ovarian 30.2%
active: SR leukemia -45.2% | RPMI-8226 leukemia -41.9% | OVCAR-8 ovarian -12.4% | OVCAR-4 ovarian 2.74% | IGROV1 ovarian 0.209% | OVCAR-3 ovarian -28.3% | HS 578T breast -44.8%

Cc1cc2c3c(cccc3c1)C(=O)c1ccccc1-2
inactive: SR leukemia 96.6% | RPMI-8226 leukemia 109% | OVCAR-8 ovarian 107% | OVCAR-5 ovarian 100% | OVCAR-4 ovarian 94.8% | SK-OV-3 ovarian 107% | IGROV1 ovarian 90.5% | OVCAR-3 ovarian 90.2% | HS 578T breast 99.6% | NCI/ADR-RES ovarian 77.9%

Cc1ccc(N=C2CSc3nnc(-c4csc5c4CCCC5)n3N2)cc1
active: OVCAR-3 ovarian -21.4% | NCI/ADR-RES ovarian 1.16%
inactive: SR leukemia 32.2% | RPMI-8226 leukemia 24.7% | OVCAR-8 ovarian 35.1% | OVCAR-5 ovarian 54.4% | OVCAR-4 ovarian 62.1% | SK-OV-3 ovarian 27.6% | IGROV1 ovarian 53.3% | HS 578T breast 38.8%

CC1(C=O)NC(=O)NC1=O (stereo not given)
inactive: SR leukemia 96.6% | RPMI-8226 leukemia 109% | OVCAR-8 ovarian 94.9% | OVCAR-5 ovarian 101% | OVCAR-4 ovarian 110% | SK-OV-3 ovarian 81.9% | IGROV1 ovarian 111% | OVCAR-3 ovarian 115% | HS 578T breast 104% | NCI/ADR-RES ovarian 107%

CCN1/C(=C/C=C/c2n(-c3ccccc3)c3ccc(-c4nc5ccccc5s4)cc3[n+]2CC)N(c2ccccc2)c2ccc(-c3nc4ccccc4s3)cc21
inactive: SR leukemia 15.5% | OVCAR-8 ovarian 10.6% | OVCAR-5 ovarian 31.4% | OVCAR-4 ovarian 24.7% | IGROV1 ovarian 14% | HS 578T breast 28.2% | NCI/ADR-RES ovarian 52.3%
active: RPMI-8226 leukemia 8.29% | SK-OV-3 ovarian -4.86% | OVCAR-3 ovarian -0.0306%

Cc1cc(NCC(=O)Nc2ccc(-c3nc4ccccc4s3)cc2)no1
inactive: SR leukemia 69.9% | RPMI-8226 leukemia 98.4% | OVCAR-8 ovarian 96.4% | OVCAR-5 ovarian 119% | OVCAR-4 ovarian 111% | SK-OV-3 ovarian 120% | IGROV1 ovarian 88.5% | OVCAR-3 ovarian 99.3% | HS 578T breast 101% | NCI/ADR-RES ovarian 103%

CSc1nc2ncnc(SC)c2[nH]1
inactive: SR leukemia 90.3% | RPMI-8226 leukemia 106% | OVCAR-8 ovarian 103% | OVCAR-5 ovarian 102% | OVCAR-4 ovarian 101% | SK-OV-3 ovarian 79.3% | IGROV1 ovarian 114% | OVCAR-3 ovarian 115% | HS 578T breast 105% | NCI/ADR-RES ovarian 108%

COc1cnc2c(c1)C(=O)c1c-2n(CCCn2ccnc2)c(=O)c2cc(Cl)ccc12
active: SR leukemia -10.3% | RPMI-8226 leukemia -15.3% | SK-OV-3 ovarian -28% | OVCAR-3 ovarian -8.34% | NCI/ADR-RES ovarian 4.79%
inactive: OVCAR-8 ovarian 17.4% | OVCAR-5 ovarian 26.6% | OVCAR-4 ovarian 40.4% | IGROV1 ovarian 35.2% | HS 578T breast 75.1%

Nc1c2c(c(O)c3c1=C(CO)C=N3)=NCCS2
active: SR leukemia 3% | RPMI-8226 leukemia -30.8% | OVCAR-8 ovarian -46.4% | OVCAR-5 ovarian -70.5% | OVCAR-4 ovarian -95.3% | SK-OV-3 ovarian -90.9% | IGROV1 ovarian -64.3% | OVCAR-3 ovarian -62.3% | HS 578T breast 5.57% | NCI/ADR-RES ovarian -24.8%

Cc1cc(O)c2c(c1)C1OC(=O)CCCCCN1C1=C2C(=O)c2cccc(OC3CC(O)C(O)C(C)O3)c2C1=O (stereo not given)
inactive: SR leukemia 54.2% | RPMI-8226 leukemia 73.3% | OVCAR-8 ovarian 52.9% | OVCAR-5 ovarian 130% | OVCAR-4 ovarian 90.2% | SK-OV-3 ovarian 89.8% | IGROV1 ovarian 96.4% | HS 578T breast 71.5% | NCI/ADR-RES ovarian 91%
active: OVCAR-3 ovarian 7.5%

COc1cc(CCc2cc(NC(=O)c3ccc(N4C[C@@H](C)N[C@@H](C)C4)cc3)n[nH]2)cc(OC)c1
active: SR leukemia -11%
inactive: RPMI-8226 leukemia 41.5% | OVCAR-8 ovarian 58.4% | OVCAR-5 ovarian 29.7% | OVCAR-4 ovarian 49.6% | SK-OV-3 ovarian 25.6% | IGROV1 ovarian 16.7% | OVCAR-3 ovarian 78.8% | NCI/ADR-RES ovarian 91.3%

CNC(=O)c1ccccc1Nc1nc(Nc2ccc3c(c2OC)CCC[C@H](N2CCN(CCO)CC2)C3)ncc1Cl
active: SR leukemia -5.84% | RPMI-8226 leukemia -13% | OVCAR-4 ovarian 4.95% | SK-OV-3 ovarian -6.83% | IGROV1 ovarian -36.9%
inactive: OVCAR-8 ovarian 12.5% | OVCAR-5 ovarian 11.1% | OVCAR-3 ovarian 30.7% | NCI/ADR-RES ovarian 14%

COc1ncc(-c2ccc3nccc(-c4ccnnc4)c3c2)cc1NS(=O)(=O)c1ccc(F)cc1F
active: SR leukemia -16.9% | RPMI-8226 leukemia -35.4% | OVCAR-8 ovarian -17% | OVCAR-5 ovarian 7.97% | OVCAR-4 ovarian -8.87% | SK-OV-3 ovarian -52.1% | IGROV1 ovarian -24.1% | OVCAR-3 ovarian -58% | NCI/ADR-RES ovarian -20%

CNC(=O)c1cccc2cc(Oc3ccnc4cc(OCC5(N)CC5)c(OC)cc34)ccc12
inactive: SR leukemia 27.6% | RPMI-8226 leukemia 81.7% | OVCAR-8 ovarian 48.9% | OVCAR-5 ovarian 65.3% | OVCAR-4 ovarian 49.4% | SK-OV-3 ovarian 69.8% | IGROV1 ovarian 39.5% | OVCAR-3 ovarian 61.4% | NCI/ADR-RES ovarian 76%

Nc1ncnc2c1ccn2-c1cccc(NC(=O)c2ccc(N3CCOCC3)c(C(F)(F)F)c2)c1
active: RPMI-8226 leukemia 4.92%
inactive: SR leukemia 51.8% | OVCAR-8 ovarian 24.8% | OVCAR-5 ovarian 72.9% | OVCAR-4 ovarian 104% | SK-OV-3 ovarian 77.3% | IGROV1 ovarian 40.5% | OVCAR-3 ovarian 43.2% | NCI/ADR-RES ovarian 26.2%

COC(=O)[C@@H](NC(=O)[C@@H](OC)[C@@H]1Cc2cc3cc(OC4CC(OC5CC(O)C(O)C(C)O5)C(O)C(C)O4)c(C)c(O)c3c(O)c2C(=O)[C@H]1OC1CC(OC2CC(OC3CC(C)(O)C(O)C(C)O3)C(O)C(C)O2)C(O)C(C)O1)C(C)C (stereo not given in full)
active: SR leukemia -8.16% | RPMI-8226 leukemia -1.18% | OVCAR-5 ovarian 2.67% | HS 578T breast -13.9%
inactive: OVCAR-8 ovarian 12.6% | OVCAR-4 ovarian 13.4% | SK-OV-3 ovarian 20.4% | IGROV1 ovarian 32.3% | OVCAR-3 ovarian 15.3% | NCI/ADR-RES ovarian 69.6%

NC(=O)c1n[nH]n2c1nc(=O)c1c3c(sc12)CCCC3
inactive: SR leukemia 101% | RPMI-8226 leukemia 94.2% | OVCAR-8 ovarian 101% | OVCAR-5 ovarian 111% | OVCAR-4 ovarian 118% | SK-OV-3 ovarian 105% | IGROV1 ovarian 104% | OVCAR-3 ovarian 107% | HS 578T breast 110% | NCI/ADR-RES ovarian 106%

Cc1nn(-c2nc3ccccc3[nH]2)c2c1C(c1ccc(OCc3ccc(F)cc3)cc1)CC(=O)N2 (stereo not given)
inactive: SR leukemia 67.5% | RPMI-8226 leukemia 76.3% | OVCAR-8 ovarian 54% | OVCAR-5 ovarian 98.5% | OVCAR-4 ovarian 98.4% | SK-OV-3 ovarian 49.1% | IGROV1 ovarian 54.6% | OVCAR-3 ovarian 51% | HS 578T breast 39% | NCI/ADR-RES ovarian 65.9%
